Data taken from the supplement of paper PMC6555819.

How the values were obtained:
Assay in all cases: PBM binding z-score (relative to random genomic background probes); higher = stronger binding; sequences stand for … in GC…GCGATTGACAGCGTAGAATGAAGG
[1] = system: RARb homodimer (NR concentration 270 nM)
Method in brief: (§1)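 Random background probes are the reference for binding z-scores. These scores derive from regression-normalized fluorescence on custom Agilent 4×180K protein-binding microarrays incubated 1 h with ligand-free nuclear receptor dimers. Binding was detected with antibodies against each partner (one per run).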

[2] = system: RARg:RXRa (NR concentration 270 nM, RXRa partner concentration 90 nM)
Method in brief: as §1

[3] = system: RARg homodimer (NR concentration 270 nM)
Method in brief: as §1

[4] = system: RXRa DBDmut IVT, anti-RXR (DBD mutation: RXRa K156A/R161A, NR concentration 90 nM)
Method in brief: as §1

[5] = system: RXRa homodimer (NR concentration 180 nM)
Method in brief: as §1

[6] = system: THRa:RXRa (NR concentration 90 nM, RXRa partner concentration 90 nM)
Method in brief: as §1

[7] = system: THRa homodimer (NR concentration 90 nM)
Method in brief: as §1

[8] = system: VDR homodimer (NR concentration 270 nM)
Method in brief: as §1

CCGAGTAGGTTATGGGGGATTCAGGCAACGGTGA was tested, and the PBM binding z-score [1] was 1.28, the PBM binding z-score [2] was 1.3 and the PBM binding z-score [3] was 1.08. The PBM binding z-score [4] was 0.281, the PBM binding z-score [5] was 0.959 and the PBM binding z-score [6] was 1.58. It also gave a PBM binding z-score [7] of 1.7 and a PBM binding z-score [8] of 1.12.

In the case of CGAACTAGGTCATTGACAGGACAGTGAGTAGTAA, the PBM binding z-score [1] was 2.57, the PBM binding z-score [2] was 4.39 and the PBM binding z-score [3] was 4.12. It also gave a PBM binding z-score [4] of 2.41, a PBM binding z-score [5] of 2.42 and a PBM binding z-score [6] of 2.81. For the same sequence, the PBM binding z-score [7] was 0.505 and the PBM binding z-score [8] was 0.794.

Work on TCTTGTAGATCAACAAGAGGTTAAGAAAGATCGA yielded a PBM binding z-score [1] of 0.756, a PBM binding z-score [2] of 1.56 and a PBM binding z-score [3] of 0.53. It also gave a PBM binding z-score [4] of -0.00375, a PBM binding z-score [5] of 1.4 and a PBM binding z-score [6] of 1.22. The PBM binding z-score [7] was -0.94 and the PBM binding z-score [8] was -0.26.

In the case of TCTCGTAGATCAATAGAGGTTAAGAAAGTGCGCT, the PBM binding z-score [1] was 0.966, the PBM binding z-score [2] was 0.48 and the PBM binding z-score [3] was 0.249. The PBM binding z-score [4] was 0.754, the PBM binding z-score [5] was 1.19 and the PBM binding z-score [6] was 2.07. The PBM binding z-score [7] was -0.641 and the PBM binding z-score [8] was 0.163.

ATCTCTAGGTAAAGTTCAGTTAAAGATCGATAGA was tested, and the PBM binding z-score [1] was 2.73, the PBM binding z-score [2] was 1.65 and the PBM binding z-score [3] was 2.5. For the same sequence, the PBM binding z-score [4] was 1.68, the PBM binding z-score [5] was 1.5 and the PBM binding z-score [6] was 1.47. It also gave a PBM binding z-score [7] of 0.842 and a PBM binding z-score [8] of 2.04.

In the case of TCTATTAGTTGATTAGGGCAACCGGAACAGCGGA, the PBM binding z-score [1] was 0.786, the PBM binding z-score [2] was 0.516 and the PBM binding z-score [3] was 0.529. The PBM binding z-score [4] was 1.16, the PBM binding z-score [5] was 0.673 and the PBM binding z-score [6] was 0.816. It also gave a PBM binding z-score [7] of 0.261 and a PBM binding z-score [8] of 0.547.

Work on CCGACTAGGGCAGAAAGGTTACCATACCATCCGG yielded a PBM binding z-score [1] of 2.4, a PBM binding z-score [2] of 1.99 and a PBM binding z-score [3] of 1.91. For the same sequence, the PBM binding z-score [4] was -0.271, the PBM binding z-score [5] was 1.92 and the PBM binding z-score [6] was 1.21. For the same sequence, the PBM binding z-score [7] was -0.493 and the PBM binding z-score [8] was -0.0974.
